PTHR1 agonist – agonists of human PTHR1 parathyroid hormone receptor. Potency, µM (doses to about 115 µM), without a hit: at the highest dose activation, actives largely listed as activators. HEK293 GP2 PTHR1 cells, GloSensor cAMP luminescence, 1 h. hit rate 0.075% among 410,000; also: potency is read from the fitted curve at half-maximal effect; nearly all actives have a fitted effect of over 55% in size
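HEK-293-derived GP2 cells expressing PTHR1 and a GloSensor cAMP reporter, 3,000/well, plated overnight, given luciferin plus IBMX (each 0.5 mM as added) for 1 h at 37 °C, then compound for 1 h at 37 °C. Luminescence was read after 15 min at room temperature.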
TSHR antagonist – human thyrotropin receptor antagonism; hit rate 0.2% among 330,000; P16473; AID 504810; activity change, negative = inhibition, % at 11.5 µM; TSHR-expressing cells, TSH-stimulated cAMP HTRF, 2 h; hits give low values;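 active = activity change below a set negative limit, meaning inhibition stronger than a set level, cut at about -70% in these data; inconclusive = activity change between two set negative limits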; also: % is scaled to controls: 0 for no effect and ±100 for the full control effect
Target sequence (P16473 whole entry, looked up): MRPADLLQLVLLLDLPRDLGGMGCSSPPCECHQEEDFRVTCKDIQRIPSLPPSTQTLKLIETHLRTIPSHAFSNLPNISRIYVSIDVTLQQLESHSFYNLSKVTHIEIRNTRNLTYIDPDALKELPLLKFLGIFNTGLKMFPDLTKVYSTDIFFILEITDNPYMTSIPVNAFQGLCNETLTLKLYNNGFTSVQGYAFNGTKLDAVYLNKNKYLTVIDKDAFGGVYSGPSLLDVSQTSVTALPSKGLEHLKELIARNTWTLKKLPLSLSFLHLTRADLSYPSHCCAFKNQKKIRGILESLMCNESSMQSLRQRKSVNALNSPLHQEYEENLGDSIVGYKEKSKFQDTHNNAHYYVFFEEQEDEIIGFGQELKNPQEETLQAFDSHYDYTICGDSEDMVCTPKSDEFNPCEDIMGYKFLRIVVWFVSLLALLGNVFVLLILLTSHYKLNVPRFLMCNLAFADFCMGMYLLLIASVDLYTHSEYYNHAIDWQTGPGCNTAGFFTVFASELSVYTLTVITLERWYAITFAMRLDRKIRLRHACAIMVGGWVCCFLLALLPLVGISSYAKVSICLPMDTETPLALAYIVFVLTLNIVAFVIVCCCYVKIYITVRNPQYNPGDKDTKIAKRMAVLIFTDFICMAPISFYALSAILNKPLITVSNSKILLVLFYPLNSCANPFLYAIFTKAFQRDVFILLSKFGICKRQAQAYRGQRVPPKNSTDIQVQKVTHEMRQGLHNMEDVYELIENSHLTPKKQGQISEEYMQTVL
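Cell-based HTRF cAMP assay; TSHR cells + compound, TSH EC80 (4nM final), 2 h, 37 deg C. Lysis with anti-cAMP cryptate and cAMP-d2, 30 min RT, read 665/620 nm.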
GLP1R ag – activates the human GLP-1 receptor; P43220; HEK293 GLP-1R CRE-luciferase, luminescence, 4-6 h; cells express a hypersensitive GLP-1R form; Potency, µM (top dose mostly 45.6 µM), for inactives: at the highest dose activation, hits mostly activators; hit rate 0.007% among 380,000; also: potency is read from the fitted curve at half-maximal effect; % of control where 0% means no effect
GLP1R inv ag – inverse agonists of human GLP-1 receptor | P43220 | HEK293 GLP-1R CRE-luciferase, luminescence, 24 h; GLP-1R form is constitutively active | Potency, µM (top dose mostly 38.3 µM), for the others: at the top dose activity change, negative = inhibition, usual class: inhibitors | hit rate 1.6% among 410,000; also: potency is read from the fitted curve at half-maximal effect; % is scaled to controls: 0 for no effect and ±100 for the full control effect; nearly all actives have a fitted effect of over 55% in size
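Using stably transfected HEK293 (constitutively active GLP-1R, cAMP-luciferase reporter), compounds were incubated 24 hr and luciferase measured by luminescence.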
HEK293 tox – cytotoxic in the GLP-1 receptor inverse agonist counter-screen. HEK293 cAMP-luciferase reporter cells, luminescence, 24 h. Potency, µM (top dose mostly 38.3 µM), for inactives: top-dose activity change, negative = inhibition, actives largely listed as inhibitors. hit rate 0.13% among 410,000;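 also: loss of luciferase light is scored as toxicity; potency is read from the fitted curve at half-maximal effect; % is scaled to controls: 0 for no effect and ±100 for the full control effect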
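A 23 nL compound transfer followed 12 hours of cell culture at 37 deg C; exposure then lasted 24 hr. Luciferase assay detection reagent was dispensed and plates read for luminescence after a 12 min room-temperature wait.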
* hit, by the source's call; [ ] = remark or other dose. Shown are actives, neighbours in structure and some others; about 1.8% of the full set was active somewhere. Unless noted, calls follow the shape of the dose curve; as a rule, active = well fitted curve in the direction sought with a large enough effect; inconclusive = small, poorly fitted or top-dose-only effect, or another doubt; inactive = no such curve, though single readings can be large; an effect the other way counts as inactive or inconclusive.

CN1CCc2c(n(CC(O)CNCc3ccccc3)c3ccccc23)C1=O (centres undefined) was read as PTHR1 agonist -2%, TSHR antagonist 10, GLP1R ag -4%, GLP1R inv ag inconclusive and HEK293 tox -10%.
For COc1ccccc1Nc1nc(NCc2ccco2)c2ccccc2n1 the results were PTHR1 agonist -10%, TSHR antagonist -10, GLP1R ag 8%, GLP1R inv ag inconclusive and HEK293 tox inconclusive.
For Cc1ccc(C(CC(=O)NCC2(c3ccccc3)CCCC2)c2ccccc2)c(O)c1 (centres undefined) the results were PTHR1 agonist -1%, GLP1R inv ag inconclusive and HEK293 tox inconclusive.
`CC(O)CNc1nc2sc3c(c2c(=O)n1CCc1ccccc1)CCCCC3` (centres undefined) gave PTHR1 agonist -47%, TSHR antagonist -7, GLP1R ag 20%, GLP1R inv ag 4.5µM* and HEK293 tox inconclusive.
For CC(C)(C)c1ccc(Oc2ccc(NC(=O)c3ccco3)cn2)cc1 the results were PTHR1 agonist -17%, TSHR antagonist -36, GLP1R ag 26%, GLP1R inv ag 2.5µM* and HEK293 tox -28%.
Screening Cc1ccc(-c2ccc(=O)n(CC(=O)Nc3ccc(F)c(Cl)c3)n2)cc1C returned PTHR1 agonist inactive, GLP1R inv ag 16% and HEK293 tox -6%.
`CCOc1ccc(-c2c(C(=O)N/N=C/c3ccc(C)s3)nnn2-c2nonc2N)cc1` gave PTHR1 agonist -10%, TSHR antagonist 5, GLP1R ag -2%, GLP1R inv ag 11µM* and HEK293 tox -6%.
CC1CCN(S(=O)(=O)N2CCCC(C(=O)NCc3ccccc3Cl)C2)CC1 (centres undefined) was read as PTHR1 agonist -1%, TSHR antagonist -17, GLP1R ag 6%, GLP1R inv ag 7.1µM* and HEK293 tox 10%.
`O=C(Nc1ccc2c(c1)OCO2)c1cc(C2CCCCN2C(=O)c2ccc(Cl)cc2)on1` (centres undefined) gave PTHR1 agonist inactive, GLP1R ag 9%, GLP1R inv ag inconclusive and HEK293 tox -1%.
`CC(C)Cc1ccc(C(C)C(=O)Nc2cccnc2)cc1` (centres undefined) gave PTHR1 agonist -33%, TSHR antagonist -20, GLP1R ag -7%, GLP1R inv ag 7.9µM* and HEK293 tox -18%.
For CCOC(=O)C1Nc2ccccc2C2c3ccccc3CC12 (centres undefined) the results were PTHR1 agonist 17%, GLP1R ag 33%, GLP1R inv ag 9% and HEK293 tox 3%.
For Clc1ccc(-c2nc(NCCCN3CCOCC3)c3ccccc3n2)cc1 the results were PTHR1 agonist inactive, TSHR antagonist -4, GLP1R ag 18%, GLP1R inv ag inconclusive and HEK293 tox inconclusive.
For O=C(c1ccc(Cl)c(Cl)c1)N(Cc1ccco1)c1ccc(O)cc1 the results were PTHR1 agonist -32%[57.5 µM], TSHR antagonist 9, GLP1R ag 2%, GLP1R inv ag 11µM* and HEK293 tox -3%.
For COc1cccc(NC(=O)N2CCc3nc(NCc4cccc(Oc5ccccc5)c4)ncc3C2)c1 the results were PTHR1 agonist -87%, GLP1R ag -1%, GLP1R inv ag 10µM* and HEK293 tox -22%.
O=C(Nc1c(-c2ccccc2)nc2ccccn12)c1ccc(Br)cc1 was read as PTHR1 agonist -12%, GLP1R ag 0%, GLP1R inv ag 11µM* and HEK293 tox -25%.
For OCCNc1nc(Nc2ccccc2)nc(Nc2ccccc2)n1 the results were PTHR1 agonist inactive, TSHR antagonist 3, GLP1R ag 20%, GLP1R inv ag inconclusive and HEK293 tox 3%.
For O=C(CC(=O)c1ccccn1)c1ccccc1 the results were PTHR1 agonist -34%, GLP1R ag -6%, GLP1R inv ag inconclusive and HEK293 tox -34%.
`Clc1ccc(OC2CCN(Cc3nc(CC4CC4)no3)CC2)cc1` gave PTHR1 agonist -23%, TSHR antagonist -13, GLP1R ag 0%, GLP1R inv ag 2µM* and HEK293 tox 0%.
CN(CC(=O)Nc1ccccc1Cl)C(=O)c1ccc(Cl)c(S(=O)(=O)N2CCCCCC2)c1 was read as PTHR1 agonist -31%, TSHR antagonist -4, GLP1R ag 13%, GLP1R inv ag inconclusive and HEK293 tox -16%.
O=C(c1ccc(OC2CCN(Cc3ccccc3OC(F)F)CC2)cc1)N1CCCC1 was read as PTHR1 agonist inactive, TSHR antagonist 14, GLP1R ag -1%, GLP1R inv ag 3.2µM* and HEK293 tox -17%.
For COC(=O)c1c(NC(=O)CCCOc2ccc(C(C)(C)C)cc2)sc2c1C(C(=O)OC)CC2 (centres undefined) the results were PTHR1 agonist -34%, GLP1R inv ag -23% and HEK293 tox 8%.
Screening CCc1ccc(NC(=O)CCCc2nnc3n(C(C)CC)c(=O)c4sccc4n23)cc1 (centres undefined) returned PTHR1 agonist -5%, GLP1R inv ag -5% and HEK293 tox -9%.
`Cc1onc(-c2c(F)cccc2Cl)c1C(=O)OCC(=O)c1c[nH]c2ccccc12` gave PTHR1 agonist inactive, TSHR antagonist -6, GLP1R ag 9%, GLP1R inv ag 8.9µM* and HEK293 tox -1%.
For CCOc1ccc(OCC)c(NC(=O)CN2CCN(c3cccc(C)c3)CC2)c1 the results were PTHR1 agonist 17%[57.5 µM], TSHR antagonist 5, GLP1R ag 24%, GLP1R inv ag inconclusive and HEK293 tox 8%.
Screening CSc1cccc(NC(=S)N(CCC(C)C)C2CCN(C(C)=O)CC2)c1 returned PTHR1 agonist inactive, TSHR antagonist 8, GLP1R ag 9%, GLP1R inv ag inconclusive and HEK293 tox -1%.
`Cc1nc(-c2ccc(S(=O)(=O)Nc3cccc(Cl)c3)cc2)co1` gave PTHR1 agonist inactive, TSHR antagonist -13, GLP1R ag 7%, GLP1R inv ag inconclusive and HEK293 tox 3%.
CC(C)(CNC(=O)C1c2ccccc2-c2ccccc21)N1CCOCC1 was read as PTHR1 agonist inactive, TSHR antagonist -82*, GLP1R ag 6%, GLP1R inv ag -24% and HEK293 tox -1%.
`CC(NCC(=O)Nc1ccccc1C(=O)NC1CC1)c1cccc(C(F)(F)F)c1` (centres undefined) gave PTHR1 agonist -31%, TSHR antagonist 16, GLP1R ag 11%, GLP1R inv ag 13µM* and HEK293 tox 0%.

Screening results from PubChem.
